Screening data from PubChem.
Rows were chosen to be rich in hits. Some 3.4% of all compounds tested hit in one or more screens of this group.
TEAD-YAP inh: TEAD-YAP interaction inhibition; HEK-TIYL cells, TEAD-Gal4/YAP UAS-luciferase luminescence; inhibition, % at 9.12 µM; 1.4% of 640,000 active; in the data active = inhibition above about 32%;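 also: 0% = median of test compound wells and 100% = reference inhibitor wells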
GPR151 ag: activators of human GPR151. 1% of 650,000 active. Q8TDV0. PathHunter beta-arrestin GPR151 cells, luminescence. activation, % at 11.2 µM; in the data active = activation above about 4.9%;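 also: 0% = median of compound wells and 100% = cells with positive control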
FBW7 activator: human FBW7 E3 ligase activation, primary screen; AlphaScreen FBW7–phospho-cyclin E peptide binding, activator screen; normalized activity (activation), % at 26.1 µM; AID 1259310; Q969H0; 0.13% of 650,000 active; in the data active = normalized activity above about 1.9%;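 also: purified mutant Fbw7 with reduced substrate affinity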
Target sequence (Q969H0 whole entry, looked up): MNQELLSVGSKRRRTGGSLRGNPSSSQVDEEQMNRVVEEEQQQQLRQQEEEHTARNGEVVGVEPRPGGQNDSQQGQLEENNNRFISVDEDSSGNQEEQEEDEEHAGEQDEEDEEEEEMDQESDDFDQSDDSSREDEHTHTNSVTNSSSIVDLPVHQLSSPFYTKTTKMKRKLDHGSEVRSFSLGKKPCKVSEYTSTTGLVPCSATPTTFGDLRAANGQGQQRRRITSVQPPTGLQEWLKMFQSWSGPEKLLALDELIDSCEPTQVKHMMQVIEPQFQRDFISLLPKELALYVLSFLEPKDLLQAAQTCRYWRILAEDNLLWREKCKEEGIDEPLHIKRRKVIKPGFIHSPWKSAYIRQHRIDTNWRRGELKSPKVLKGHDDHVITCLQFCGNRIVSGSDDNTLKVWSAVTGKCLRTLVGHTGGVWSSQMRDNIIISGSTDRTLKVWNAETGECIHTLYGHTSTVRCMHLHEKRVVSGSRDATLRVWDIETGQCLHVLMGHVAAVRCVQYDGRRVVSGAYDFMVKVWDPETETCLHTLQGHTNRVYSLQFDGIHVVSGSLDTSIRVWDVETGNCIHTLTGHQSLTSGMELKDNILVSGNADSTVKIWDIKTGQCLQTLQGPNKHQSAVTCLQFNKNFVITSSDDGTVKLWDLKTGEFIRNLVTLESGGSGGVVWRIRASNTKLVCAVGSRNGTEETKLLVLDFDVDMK
MITF primary: blocks human microphthalmia-associated transcription factor; inhibition, % at 2.6 µM; 0.91% of 650,000 active; O75030; AlphaScreen MITF homodimerization, bead proximity signal; in the data active = inhibition above about 50%;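 also: 0% = vehicle wells with protein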
An asterisk follows results filed as active; ! = not active in a repeat.

SMILES	TEAD-YAP inh	GPR151 ag	FBW7 activator	MITF primary
Cc1cc(OCC(=O)Nc2c(C)nn(Cc3ccc(F)cc3)c2C)ccc1[N+](=O)[O-]	54*	0	0	10
CCCCC(CC)CNC(=O)c1ccc2c(=O)n(CCOC)c(=O)[nH]c2c1 (configuration not stated)	45*	0	0	6
O=C(N/N=C/c1cc(Cl)ccc1O)c1cccs1	55*	0	-1	40
O=C1Nc2cc(C(=O)N3CCN(c4cccc(Cl)c4)CC3)ccc2Sc2ccccc21	4	1	0	-15
CC(=O)Nc1ccc(Nc2nc(Nc3ccccc3)nc3c2ncn3-c2ccsc2)cc1	36*	0	0	11
CCOC(=O)C1(CC2CCCCO2)CCN(S(=O)(=O)c2ccc(C)cc2C)CC1 (configuration not stated)	1	0	0	14
COc1ccc(OC)c(-n2cnc3cc(C(=O)NCc4ccccc4Cl)ccc32)c1	0	-1	0	2
Cn1c(-c2ccccc2)c(/C=C(\C#N)c2nn(CCO)c(N)c2C#N)c2ccccc21	50*	0	0	-8
Nc1c(C(=O)Nc2ccc(Br)cc2)sc2nc3c(cc12)C(=O)CCC3	-5	1	0	-8
O=C(NNc1cc(N2CCOCC2)nc(N2CCOCC2)n1)c1ccccc1Cl	8	-1	0	11
Cc1sc2nc(SCC(=O)Nc3ccccc3N3CCOCC3)nc(N)c2c1C	43*	-1	0	1
COc1ccc(Cl)cc1NC(=O)c1cccc(OC(C)C)c1	-17	-1	1	7
COc1ccccc1CN1CCN(C(=O)c2ccc(F)cc2)CC1	-8	0	0	38
c1ccc(-n2cnc3c(NCCN4CCOCC4)nc(Nc4cccnc4)nc32)cc1	34*	1	0	-1
O=c1cc(-c2ccccc2)oc2cc(O)c(O)cc12	70*	0	0	2
c1ccc(-c2cc(-c3ccccc3)[n+](CCc3c[nH]c4ccccc34)c(-c3ccccc3)c2)cc1	70*	2	0	10
CC(=O)Oc1ccc2c(c1)CCC1C2C(O)CC2(C)C(=O)CCC12 (configuration not stated)	13	0	0	11
CC[C@@]1(O)C(=O)OCc2c1cc1n(c2=O)Cc2cc3c(CN(C)C)c(O)ccc3nc2-1	12	0	0	67*!
Cc1ccnc(NC(c2ccccn2)c2ccc3cccnc3c2O)c1 (configuration not stated)	71*	-1	-1	70*
CCC(=O)c1ccc(OCCON2C(=O)CCC2=O)cc1	0	-1	0	-4
COc1ccc(-n2ncc3c(Nc4cccc(OC)c4)ncnc32)cc1	46*	1	0	4
CC(C)(C)OC(=O)N1CCCC(c2ccnc3cc(C(C)(C)C)nn23)C1 (configuration not stated)	7	-1	2.1*	9
FC(F)(F)c1ccc(Cn2cnc3c(NC4CC4)nc(Nc4ccc(N5CCOCC5)cc4)nc32)cc1	-7	2	0	7
NC(=O)c1ccc(NC(=O)CN2CCc3ccccc3C2)cc1	-6	0	0	3
CCOc1ccc(S(=O)(=O)N2CCC(Cc3ccccc3)CC2)cc1	11	3	0	15
SMILES	TEAD-YAP inh	GPR151 ag	FBW7 activator	MITF primary
CCOc1ccc(Nc2ccc3ccccc3n2)cc1	41*	-4	0	-12
Cc1cc(C)cc(Oc2nc3ccccn3c(=O)c2/C=C(\C#N)C(=O)N2CCOCC2)c1	37*	1	0	13
CC(C)COC(=O)C1C2C=CC3(CN(C(C)c4ccccc4)C(=O)C13)O2 (configuration not stated)	1	0	0	-6
COc1ccc(Cl)cc1C(=O)NC(=S)Nc1ccc(S(=O)(=O)NC(C)=O)cc1	-1	-1	0	7
CCCc1cc(=O)[nH]c2nnc(SC(C)C(=O)OC)n12 (configuration not stated)	6	4	0	8
O=C(N/N=C/c1ccc(O)cc1)c1n[nH]c2c1CCC2	59*	-4	0	-13
COc1ccc(-c2nc3cc(NC(=O)COc4cccc(C)c4)ccc3o2)cc1	-12	0	0	1
CCOC(=O)c1sc(NC(=O)c2cc(Cl)ccc2[N+](=O)[O-])nc1-c1ccccc1	21	0	0	5
Cc1ccccc1OCc1nc(N(C)CCN(C)C)c2cc(-c3cn[nH]c3)ccc2n1	22	0	0	13
CCC(=O)Oc1ccc(C(=O)Nc2ccc(C)cc2Br)cc1	50*	0	0	-2
CCOC(=O)C1CCN(c2c(NCc3ccc(N(C)C)cc3)c(=O)c2=O)CC1	1	1	0	5
NC(=O)c1sc2nc3c(c(-c4ccco4)c2c1N)CCCCC3	40*	0	0	-11
